Assay outcomes deposited in PubChem BioAssay by National Center for Advancing Translational Sciences (NCATS).
TRHR PAM = qHTS for Small Molecule Agonists and Allosteric Enhancers of Human TRH Receptor: Primary Screen for Enhancers; Thyrotropin-releasing hormone receptor (Homo sapiens), P34981; TRHR cells, fluo-8 calcium fluorescence, EC20 TRH enhancement; AID 493056, 2011; enhancement, % at 2 µM; 360,000 compounds, 0.66% hits; in the data active means enhancement above about 30%; further: 0% is about no effect
Target sequence (P34981 whole entry, looked up): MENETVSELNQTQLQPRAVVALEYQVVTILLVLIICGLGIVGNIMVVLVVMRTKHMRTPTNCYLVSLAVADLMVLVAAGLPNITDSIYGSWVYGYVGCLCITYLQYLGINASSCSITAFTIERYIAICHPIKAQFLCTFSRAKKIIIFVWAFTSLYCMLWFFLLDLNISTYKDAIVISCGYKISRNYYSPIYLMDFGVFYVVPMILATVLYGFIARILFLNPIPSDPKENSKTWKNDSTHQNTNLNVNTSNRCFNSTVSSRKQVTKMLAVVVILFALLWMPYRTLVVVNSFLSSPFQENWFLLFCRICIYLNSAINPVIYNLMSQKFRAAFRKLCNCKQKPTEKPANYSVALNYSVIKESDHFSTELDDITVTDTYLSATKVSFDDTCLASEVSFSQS
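TRHR-expressing cells loaded with fluo-8 calcium dye were read kinetically (ex 480/em 530) during compound addition, then stimulated with an EC20 of TRH (10 nM final). Enhancement of the Gq-mediated intracellular calcium response was scored.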
TRHR ag = qHTS for Small Molecule Agonists and Allosteric Enhancers of Human TRH Receptor: Primary Screen for Agonists; 360,000 compounds, 0.18% hits; activation, % at 2 µM; Thyrotropin-releasing hormone receptor (Homo sapiens), P34981; TRHR cells, calcium flux fluo-8, FDSS agonist mode; further: 0% is about no effect
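Steps: seed TRHR cells overnight; add fluo-8 no-wash Ca dye, RT 30 min–1.5 h; record 10 s baseline; pin-transfer compounds; monitor fluorescence 1 cycle/s for the agonist window. Calcium increases flag candidate agonists.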
D1 ag = Allosteric Agonists of the Human D1 Dopamine Receptor: qHTS; D(1A) dopamine receptor (Homo sapiens), P21728; activation, % at 2 µM; 360,000 compounds, 1% hits; HEK293 T-REx D1 cells, calcium flux, agonist mode; further: 0% is about no effect
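Inducible HEK293 T-REx D1 cells, force-coupled to calcium signalling, were plated at 4000 cells/well with tetracycline and held overnight at 30 C. After no-wash calcium dye loading, compound-evoked calcium rise over 180 s flagged agonists.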
D1 antag = Antagonist of Human D 1 Dopamine Receptor: qHTS; D(1A) dopamine receptor (Homo sapiens), P21728; HEK293 TREx D1 cells, calcium flux, dopamine EC80; active compounds read low; activity change, negative = inhibition, % at 10 µM; 360,000 compounds, 3.2% hits; AID 504652, 2011; in the data active means activity change below about -30%; further: on the % scale 0 is the no-effect control and ±100 the full control effect
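Inducible Hek293 Trex D1 cells (tetracycline, overnight, 30 C). Calcium dye 30–90 min RT. Antagonist mode: EC80 dopamine added after 180 s compound read.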
D1 PAM = Potentiators of Human D1 Dopamine Receptor: qHTS; D(1A) dopamine receptor (Homo sapiens), P21728; HEK293 TREx D1 cells, calcium flux, dopamine EC20 potentiation; potentiation, % at 10 µM; 360,000 compounds, 0.036% hits; in the data active means potentiation above about 30%; further: 0% is about no effect
Glioma ERSR ind = qHTS for Inducers of the Endoplasmic Reticulum Stress Response (ERSR) in Human Glioma: qHTS; U87-MG GRP78 promoter luciferase reporter, 16 h; Potency, µM, for inactives: at the top dose activation, most hits filed as activators; 420,000 compounds, 0.02% hits; active means well fitted activation curve with a large enough effect; further: potency means the concentration at half of the fitted maximal effect; series mostly up to about 76 µM; % of control where 0% means no effect; nearly all actives have a fitted effect of over 35% in size
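Stably transfected U87-MG human glioma cells carrying a GRP78-based luminescent sensor were seeded at 1000 cells/well, pin-dosed with compounds and incubated 16 h. Luciferase reagent was then added, and end-point luminescence was read after 10 min at room temperature.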
An asterisk follows results filed as active; ! = not active in a repeat. Compounds with a hit are over-represented: about 4% of the library has one in this group of screens. Unless noted, no stated cut-off is given here; in the data, active means activation above about 30%; inactive means the rest.

What do the screens show for `CC(C(=O)c1ccccc1)[n+]1cccc(Cl)c1` (configuration not stated)?
Glioma ERSR ind: 0.3%

What do the screens show for `COc1ccc(NC(=O)COc2ccc(-c3nn(C)c(=O)c4ccccc34)cc2)cc1`?
TRHR PAM: -3.1; TRHR ag: 1.7; D1 ag: 3.1; D1 antag: -39.8*!; D1 PAM: -3.5; Glioma ERSR ind: 0.4%

How did CC(C)=CC(=O)Nc1ccc(S(=O)(=O)Nc2ccccn2)cc1 do in these assays?
TRHR PAM: 36.8*; TRHR ag: 0.3; D1 ag: 0.2; D1 antag: 9.5; D1 PAM: -13.9; Glioma ERSR ind: -0.6%

What do the screens show for `CC(Oc1ccc2ccc(=O)oc2c1)C(=O)NC(Cc1c[nH]c2ccc(O)cc12)C(=O)O` (configuration not stated)?
TRHR PAM: -21.3; TRHR ag: 0.6; D1 ag: 0.1; D1 antag: -87.4*; D1 PAM: -8.5; Glioma ERSR ind: -0.5%

How did Cc1cc(O)cc2c1C(=O)/C(=C/c1ccco1)O2 do in these assays?
TRHR PAM: 0.4; TRHR ag: -0.7; D1 ag: 42.3*; D1 antag: -6.4; D1 PAM: -4.2; Glioma ERSR ind: 2.8%

Results for Cc1ccc(CNC(=O)C(C)n2nc(C)c3sc4ccccc4c3c2=O)cc1 (configuration not stated) ?
TRHR PAM: 12.7; TRHR ag: -0.8; D1 ag: 7.1; D1 antag: -5.1; D1 PAM: 1.8; Glioma ERSR ind: -2.8%

How did CC(C)(C)C(=O)c1sc2nc(-c3cccs3)cc(C(F)(F)F)c2c1N do in these assays?
TRHR PAM: 9.4; TRHR ag: -0.2; D1 ag: -0.4; D1 antag: -4.5; D1 PAM: -0.7; Glioma ERSR ind: -2.0%

How did Cc1ccnc(N/C=C(/NC(=O)c2ccccc2)C(=O)N/N=C\c2ccc(F)cc2)n1 do in these assays?
TRHR PAM: 0.0; TRHR ag: -0.5; D1 ag: 0.5; D1 antag: -36.6*; D1 PAM: -7.2; Glioma ERSR ind: -4.5%

How did O=c1oc2ccccc2c(N2CCOCC2)c1[N+](=O)[O-] do in these assays?
TRHR PAM: 18.4; TRHR ag: 0.2; D1 ag: 4.2; D1 antag: -4.4; D1 PAM: 6.8; Glioma ERSR ind: 0.3%

How did Cc1ccccc1CNC(=O)Nc1ccc(Cl)cc1 do in these assays?
TRHR PAM: 6.0; TRHR ag: -0.2; D1 ag: 4.3; D1 antag: -46.2*; D1 PAM: -5.5; Glioma ERSR ind: 3.0%

What do the screens show for `O=C(CN1C(=O)C2C3C=CC(C3)C2C1=O)OCC(=O)c1ccc(Br)cc1` (configuration not stated)?
TRHR PAM: -8.8; TRHR ag: 0.0; D1 ag: 13.5; D1 antag: -43.3*; D1 PAM: -1.6; Glioma ERSR ind: 5.3%

How did COCCNc1ncnc2ccc(-c3ccoc3)cc12 do in these assays?
Glioma ERSR ind: -1.5%

Results for Cc1cc(NC(=O)Nc2cc(Cl)ccc2C)no1 ?
TRHR PAM: 4.6; TRHR ag: 2.3; D1 ag: 35.5*; D1 antag: -10.2; D1 PAM: 0.1; Glioma ERSR ind: -2.4%

Results for COc1ccc(C)cc1S(=O)(=O)NCC(c1ccco1)N1CCc2ccccc2C1 (configuration not stated) ?
TRHR PAM: 2.8; TRHR ag: -0.1; D1 ag: 2.9; D1 antag: -17.3; D1 PAM: -9.8; Glioma ERSR ind: -4.1%

What do the screens show for `Cc1cc(OCC(O)CN(CCO)CCO)ccc1Cl` (configuration not stated)?
TRHR PAM: -4.1; TRHR ag: 0.0; D1 ag: 0.8; D1 antag: 10.5; D1 PAM: 6.9; Glioma ERSR ind: -2.6%

What do the screens show for `CC(=O)Nc1ccc(C2=CC(=O)C[C@H](c3ccc(Cl)cc3)C2)cc1`?
TRHR PAM: 1.1; TRHR ag: 0.2; D1 ag: 1.4; D1 antag: -52.9*; D1 PAM: -6.3; Glioma ERSR ind: -0.3%

Results for CCCCNS(=O)(=O)c1ccc(S(=O)(=O)N2CCC3(CC2)OCCO3)cc1 ?
TRHR PAM: 10.9; TRHR ag: 0.2; D1 ag: 17.0; D1 antag: -45.8*; D1 PAM: -10.8; Glioma ERSR ind: -5.6%

What do the screens show for `O=C(Cc1ccccc1)Nc1ccc(NC(=O)c2cccs2)c(Cl)c1`?
TRHR PAM: 6.6; TRHR ag: 0.7; D1 ag: 5.7; D1 antag: -13.5; D1 PAM: -5.0; Glioma ERSR ind: -1.7%

What do the screens show for `O=C(NCc1ccc(F)cc1)c1c(O)c2cccc3c2n(c1=O)CCC3`?
TRHR PAM: -1.1; TRHR ag: 0.0; D1 ag: 1.2; D1 antag: 1.6; D1 PAM: -3.6; Glioma ERSR ind: -1.5%

What do the screens show for `CCC1(C2CCN(C(=O)c3ccc4ccccc4c3)CC2)NC(=O)N(CCc2scnc2C)C1=O` (configuration not stated)?
Glioma ERSR ind: 3.8%

What do the screens show for `O=C(CSc1ccc([N+](=O)[O-])cc1)c1ccccc1`?
Glioma ERSR ind: 1.8%

Results for O=Cc1c(NCc2ccccc2Cl)c2ccccc2[nH]c1=O ?
TRHR PAM: -1.6; TRHR ag: -0.5; D1 ag: 3.4; D1 antag: -33.1*; D1 PAM: -1.2; Glioma ERSR ind: -4.5%

What do the screens show for `CN1CCc2c(sc3c2C(=O)NC(c2cccs2)N3)C1` (configuration not stated)?
TRHR PAM: -2.3; TRHR ag: 1.7; D1 ag: 7.9; D1 antag: -48.4*; D1 PAM: -3.2; Glioma ERSR ind: 2.6%

Results for C/C=C1\COC(C(=O)NCCOCCO)(C(F)(F)F)C=C1C=C1CCCCC1 (configuration not stated) ?
Glioma ERSR ind: -0.4%

How did CCN(C(=O)CSc1nc2ccccc2[nH]1)C1CCS(=O)(=O)C1 (configuration not stated) do in these assays?
Glioma ERSR ind: -2.8%

Results for O=C(Nc1ccc(Oc2cccnc2)cc1)c1ccc([N+](=O)[O-])cc1 ?
TRHR PAM: 7.7; TRHR ag: -0.3; D1 ag: 36.7*; D1 antag: -31.0*; D1 PAM: -8.6; Glioma ERSR ind: -1.3%

What do the screens show for `CCN(C(=O)COC(=O)Cc1coc2cc(C)ccc12)c1c(N)n(Cc2ccccc2)c(=O)[nH]c1=O`?
TRHR PAM: -1.1; TRHR ag: 0.1; D1 ag: 2.3; D1 antag: 8.1; Glioma ERSR ind: -3.7%
